In PubChem BioAssay (NCATS):
Results filed as inconclusive are left out. Where a call stands in place of a potency, no number is given. Values without a mark were called inactive. Activity calls are given as the source filed them. The call rests on the fitted dose curve; tested in HEK293 reporter line.

Experiment: qHTS for Inhibitors of the Functional Ribonucleoprotein Complex (vRNP) of Lassa (LASV) Arenavirus: Viability assay - alamar blue signal for LASV Primary Screen (AID 1347083)
Conditions: cell viability, alamar blue fluorescence (LASV minigenome counter-screen); series mostly up to 57.5 µM
Further: nearly all actives have a fitted effect of over 80% in size.

Which Potency does the source give for `CCN(CC)CC(=O)Oc1ccc(NC(C)=O)cc1` here?
The Potency was “inactive”.

Which Potency does the source give for `CCCC(CCC)(C(=O)OCC)C(=O)OCC` here?
Its Potency is “inactive”.

Which activity change, negative = reduced viability does the source give for `O=C(O)Cc1cccc(-c2cc(CCCCCCc3ccc(O[C@H]4O[C@H](CO)[C@@H](O)[C@H](O)[C@@H]4O)c(-c4cccc(CC(=O)O)c4)c3)ccc2O[C@H]2O[C@H](CO)[C@@H](O)[C@H](O)[C@@H]2O)c1` here?
Its activity change, negative = reduced viability is 10.5% [at 0.757 µM].

With `Cc1cc(=O)oc2cc(O[C@@H]3SC[C@@H](O)[C@H](O)[C@H]3O)ccc12` as the compound, how does the Potency read?
Its Potency is “inactive”.

For `C=CCn1c(=O)n([C@@H]2O[C@H](CO)[C@@H](O)[C@H]2O)c2nc(N)[nH]c(=O)c21`, which Potency is on record?
Its Potency is “inactive”.

Which Potency does the source give for `O=C(OCC1(COC(=O)c2cccnc2)CCCC(COC(=O)c2cccnc2)(COC(=O)c2cccnc2)C1O)c1cccnc1` here?
Its Potency is “inactive”.

For `COc1cc2c(Nc3ccc(Br)cc3F)ncnc2cc1OCC1CCN(C)CC1`, which Potency is on record?
Its Potency is “inactive”.

With `Cc1nnc(C(C)C)n1C1C[C@H]2CC[C@@H](C1)N2CC[C@H](NC(=O)C1CCC(F)(F)CC1)c1ccccc1` (stereo partly drawn) as the compound, how does the Potency read?
The Potency was “inactive”.

For `CC(C(=O)O)c1ccc(C(=O)c2ccccc2)s1` (stereo not drawn), which Potency is on record?
Its Potency is “inactive”.

Which Potency does the source give for `CC1c2ccccc2CN1NC(=O)c1ccc(Cl)c(S(N)(=O)=O)c1` (stereo not drawn) here?
The Potency was “inactive”.

Which Potency does the source give for `Nc1ccc(S(=O)(=O)Nc2ccc(Cl)nn2)cc1` here?
The Potency was “inactive”.

With `COc1ccc(O)cc1` as the compound, how does the Potency read?
The Potency was “inactive”.

Which Potency does the source give for `c1ccc2sc(SN3CCOCC3)nc2c1` here?
Its Potency is “inactive”.

With `Cc1cccc(C)c1NC(=O)c1cc(S(N)(=O)=O)c(Cl)cc1O` as the compound, how does the Potency read?
Its Potency is “inactive”.

Which Potency does the source give for `CN1C(C(=O)Nc2ccccn2)=C(O)c2sccc2S1(=O)=O` here?
Its Potency is “inactive”.

With `COC(=O)c1cc(Cl)ccc1OC` as the compound, how does the Potency read?
Its Potency is “inactive”.

Which Potency does the source give for `NC1CCN(c2cccc(Cl)n2)CC1` here?
The Potency was “inactive”.

Which Potency does the source give for `O=C(O)[C@@H]1CSCN1` here?
The Potency was “inactive”.

Which Potency does the source give for `Cc1ccccc1OCC(O)CO` (stereo not drawn) here?
The Potency was “inactive”.

Which Potency does the source give for `CCOC(=O)[C@H](CCc1ccccc1)N[C@@H](C)C(=O)N1[C@H](C(=O)O)C[C@H]2CCCC[C@@H]21` here?
The Potency was “inactive”.

With `CC(=O)Nc1ccc(CC(=O)O)cc1` as the compound, how does the Potency read?
The Potency was “inactive”.

With `CC(N=C(NC#N)Nc1ccncc1)C(C)(C)C` (stereo not drawn) as the compound, how does the Potency read?
Its Potency is “inactive”.

For `Cn1nnc2c(C(N)=O)ncn2c1=O`, which Potency is on record?
Its Potency is “inactive”.

With `OCCc1ccccc1` as the compound, how does the Potency read?
The Potency was “inactive”.

For `COC(=O)/C=C(/C)N`, which Potency is on record?
The Potency was “inactive”.

With `CCCCCCCCCCCCCCCCOP(=O)([O-])OCC[N+](C)(C)C` as the compound, how does the Potency read?
The Potency was “inactive”.

For `O=C(c1ccccc1)C(O)c1ccccc1` (stereo not drawn), which Potency is on record?
Its Potency is “inactive”.

With `COc1cc(C(=O)NC2CCCNC2)cc(OC)c1OC` (stereo not drawn) as the compound, how does the Potency read?
The Potency was “inactive”.

With `O=C(O)CCCCC(=O)O` as the compound, how does the Potency read?
Its Potency is “inactive”.

For `Cc1nc(-c2ccc(Cl)cc2)oc1COC(C)(C)C(=O)O`, which Potency is on record?
Its Potency is “inactive”.

With `CCS(=O)(=O)c1ccc(OC)c(C(=O)OC)c1` as the compound, how does the Potency read?
Its Potency is “inactive”.

With `CCOc1cc(OCC)c(C(=O)CCC(=O)O)cc1OCC` as the compound, how does the Potency read?
The Potency was “inactive”.

Which Potency does the source give for `CCOC(=O)c1ccc(OCCN2C[C@H](O)[C@@H](O)[C@H](O)[C@H]2CO)cc1` here?
The Potency was “inactive”.

With `CC(CCc1ccc(O)cc1)NCCc1ccc(O)c(O)c1` (stereo not drawn) as the compound, how does the Potency read?
Its Potency is “inactive”.

Which Potency does the source give for `CCOc1ncc(F)c(=O)[nH]1` here?
The Potency was “inactive”.

Which Potency does the source give for `CC(C)=CCC1C(=O)N(c2ccccc2)N(c2ccccc2)C1=O` here?
The Potency was “inactive”.

For `CN1CCN(N)CC1`, which Potency is on record?
Its Potency is “inactive”.

For `CN1N=C(C(N)=O)CCC1=O`, which Potency is on record?
The Potency was “inactive”.

Which Potency does the source give for `O=C1O[C@H](CO)[C@@H](O)[C@H](O)[C@H]1O` here?
Its Potency is “inactive”.

Experiment: qHTS for Inhibitors of the Functional Ribonucleoprotein Complex (vRNP) of Lymphocytic Choriomeningitis Arenaviruses (LCMV): Viability assay - alamar blue signal for LCMV Primary Screen (AID 1347085)
Conditions: alamar blue viability counter-screen, LCMV vRNP screen cells; series mostly up to 57.5 µM

With `CCN(CC)CC(=O)Oc1ccc(NC(C)=O)cc1` as the compound, how does the Potency read?
The Potency was “inactive”.

With `CCCC(CCC)(C(=O)OCC)C(=O)OCC` as the compound, how does the Potency read?
The Potency was “inactive”.

For `O=C(O)Cc1cccc(-c2cc(CCCCCCc3ccc(O[C@H]4O[C@H](CO)[C@@H](O)[C@H](O)[C@@H]4O)c(-c4cccc(CC(=O)O)c4)c3)ccc2O[C@H]2O[C@H](CO)[C@@H](O)[C@H](O)[C@@H]2O)c1`, which activity change, negative = lower viability is on record?
Its activity change, negative = lower viability is 2.8% [at 0.757 µM].

For `Cc1cc(=O)oc2cc(O[C@@H]3SC[C@@H](O)[C@H](O)[C@H]3O)ccc12`, which Potency is on record?
The Potency was “inactive”.

Which Potency does the source give for `C=CCn1c(=O)n([C@@H]2O[C@H](CO)[C@@H](O)[C@H]2O)c2nc(N)[nH]c(=O)c21` here?
The Potency was “inactive”.

With `O=C(OCC1(COC(=O)c2cccnc2)CCCC(COC(=O)c2cccnc2)(COC(=O)c2cccnc2)C1O)c1cccnc1` as the compound, how does the Potency read?
Its Potency is “inactive”.

Which Potency does the source give for `COc1cc2c(Nc3ccc(Br)cc3F)ncnc2cc1OCC1CCN(C)CC1` here?
Its Potency is “inactive”.

Which Potency does the source give for `Cc1nnc(C(C)C)n1C1C[C@H]2CC[C@@H](C1)N2CC[C@H](NC(=O)C1CCC(F)(F)CC1)c1ccccc1` (stereo partly drawn) here?
Its Potency is “inactive”.

For `CC(C(=O)O)c1ccc(C(=O)c2ccccc2)s1` (stereo not drawn), which Potency is on record?
The Potency was “inactive”.

With `CC1c2ccccc2CN1NC(=O)c1ccc(Cl)c(S(N)(=O)=O)c1` (stereo not drawn) as the compound, how does the Potency read?
The Potency was “inactive”.

For `Nc1ccc(S(=O)(=O)Nc2ccc(Cl)nn2)cc1`, which Potency is on record?
The Potency was “inactive”.

For `COc1ccc(O)cc1`, which Potency is on record?
Its Potency is “inactive”.

For `c1ccc2sc(SN3CCOCC3)nc2c1`, which Potency is on record?
The Potency was “inactive”.

Which Potency does the source give for `Cc1cccc(C)c1NC(=O)c1cc(S(N)(=O)=O)c(Cl)cc1O` here?
The Potency was “inactive”.

Which Potency does the source give for `CN1C(C(=O)Nc2ccccn2)=C(O)c2sccc2S1(=O)=O` here?
The Potency was “inactive”.

With `COC(=O)c1cc(Cl)ccc1OC` as the compound, how does the Potency read?
The Potency was “inactive”.

For `NC1CCN(c2cccc(Cl)n2)CC1`, which Potency is on record?
The Potency was “inactive”.

With `O=C(O)[C@@H]1CSCN1` as the compound, how does the Potency read?
The Potency was “inactive”.

With `Cc1ccccc1OCC(O)CO` (stereo not drawn) as the compound, how does the Potency read?
Its Potency is “inactive”.

Which Potency does the source give for `CCOC(=O)[C@H](CCc1ccccc1)N[C@@H](C)C(=O)N1[C@H](C(=O)O)C[C@H]2CCCC[C@@H]21` here?
The Potency was “inactive”.

With `CC(=O)Nc1ccc(CC(=O)O)cc1` as the compound, how does the Potency read?
The Potency was “inactive”.

With `CC(N=C(NC#N)Nc1ccncc1)C(C)(C)C` (stereo not drawn) as the compound, how does the Potency read?
The Potency was “inactive”.

With `Cn1nnc2c(C(N)=O)ncn2c1=O` as the compound, how does the Potency read?
Its Potency is “inactive”.

Which Potency does the source give for `OCCc1ccccc1` here?
The Potency was “inactive”.

Which Potency does the source give for `COC(=O)/C=C(/C)N` here?
Its Potency is “inactive”.

With `CCCCCCCCCCCCCCCCOP(=O)([O-])OCC[N+](C)(C)C` as the compound, how does the Potency read?
Its Potency is “inactive”.

With `O=C(c1ccccc1)C(O)c1ccccc1` (stereo not drawn) as the compound, how does the Potency read?
The Potency was “inactive”.

For `COc1cc(C(=O)NC2CCCNC2)cc(OC)c1OC` (stereo not drawn), which Potency is on record?
The Potency was “inactive”.

For `O=C(O)CCCCC(=O)O`, which Potency is on record?
The Potency was “inactive”.

Which Potency does the source give for `Cc1nc(-c2ccc(Cl)cc2)oc1COC(C)(C)C(=O)O` here?
The Potency was “inactive”.

Which Potency does the source give for `CCS(=O)(=O)c1ccc(OC)c(C(=O)OC)c1` here?
Its Potency is “inactive”.

Which Potency does the source give for `CCOc1cc(OCC)c(C(=O)CCC(=O)O)cc1OCC` here?
Its Potency is “inactive”.

With `CCOC(=O)c1ccc(OCCN2C[C@H](O)[C@@H](O)[C@H](O)[C@H]2CO)cc1` as the compound, how does the Potency read?
The Potency was “inactive”.

For `CC(CCc1ccc(O)cc1)NCCc1ccc(O)c(O)c1` (stereo not drawn), which Potency is on record?
Its Potency is “inactive”.

With `CCOc1ncc(F)c(=O)[nH]1` as the compound, how does the Potency read?
Its Potency is “inactive”.

With `CC(C)=CCC1C(=O)N(c2ccccc2)N(c2ccccc2)C1=O` as the compound, how does the Potency read?
Its Potency is “inactive”.

For `CN1CCN(N)CC1`, which Potency is on record?
Its Potency is “inactive”.

For `CN1N=C(C(N)=O)CCC1=O`, which Potency is on record?
Its Potency is “inactive”.

For `O=C1O[C@H](CO)[C@@H](O)[C@H](O)[C@H]1O`, which Potency is on record?
The Potency was “inactive”.
